DT40 TDP1 CPT: growth inhibition of DT40 Tdp1-/-;hTDP1 cells with camptothecin (screen for TDP1 inhibitors) | Potency, µM (top dose mostly 46.2 µM), for inactives: at the top dose activity change, negative = growth inhibition, usual class: inhibitors | 420,000 compounds, 12% hits | chicken DT40 Tdp1-/-;hTDP1 cells + 20 nM CPT, ATP luminescence, 48 h; note: nearly all actives have a fitted effect of over 55% in size
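Chicken DT40 Tdp1-/- cells stably complemented with human TDP1 were seeded at 400 cells/well in medium containing 20 nM camptothecin, exposed to pin-transferred compounds, and grown at 37 °C for at least 48 hr. Viability was read as ATP luminescence.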
DT40 TDP1 no CPT: qHTS for Inhibitors of human tyrosyl-DNA phosphodiesterase 1 (TDP1): qHTS in cells in absence of CPT; DT40 Tdp1-/- hTDP1 cells, no CPT, ATP luminescence, 48 h; Potency, µM (top dose mostly 46.2 µM), without a hit: top-dose activity change, negative = growth inhibition, usual class: inhibitors; 420,000 compounds, 15% hits; note: nearly all actives have a fitted effect of over 55% in size
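Camptothecin absent (DMSO only). Human TDP1-complemented DT40 knockout cells, 400 cells/well, 37 °C for minimum 48 hr; ATP measured via CellTiter-Glo, 30 min dark incubation, luminescence.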
12-LOX inh: ALOX12 (human) lipoxygenase inhibition. P18054. 580,000 compounds, 1.1% hits. purified 12hLO, xylenol orange hydroperoxide absorbance. Potency, µM (top dose mostly 108 µM), inactives show top-dose activity change, negative = inhibition, hits mostly inhibitors
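Hydroperoxide product was detected by ferrous iron/xylenol orange as the 573 to 405 nm absorbance ratio. Arachidonic acid at 40 uM (final) was turned over for 30 min at room temperature by 150 nM human 12hLO, pH 7.0 Hepes buffer, after 15 min compound preincubation.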
Gal4-VP16 FLuc: counter-screen for ROR gamma inhibitors: Gal4-VP16 reporter; Potency, µM (top dose mostly 53.6 µM), inactives show top-dose activity, negative = inhibition, hits mostly inhibitors; Drosophila S2 Gal4-VP16 UAS-luciferase, luminescence, 20 h; 310,000 compounds, 3.5% hits;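 note: Gal4-VP16 expression switched on by copper sulfate through the metallothionein promoter; nearly all actives have a fitted effect of over 50% in size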
RORg inh: blocks mouse ROR gamma transcriptional activity; Drosophila S2 Gal4-RORgamma UAS-luciferase reporter, 20 h; Potency, µM (highest dose often 53.6 µM), without a hit: top-dose activity change, negative = inhibition, most hits filed as inhibitors; P51450; 310,000 compounds, 5.4% hits; note: nearly all actives have a fitted effect of over 60% in size
Target sequence (P51450 whole entry, looked up, the tested form may be a part): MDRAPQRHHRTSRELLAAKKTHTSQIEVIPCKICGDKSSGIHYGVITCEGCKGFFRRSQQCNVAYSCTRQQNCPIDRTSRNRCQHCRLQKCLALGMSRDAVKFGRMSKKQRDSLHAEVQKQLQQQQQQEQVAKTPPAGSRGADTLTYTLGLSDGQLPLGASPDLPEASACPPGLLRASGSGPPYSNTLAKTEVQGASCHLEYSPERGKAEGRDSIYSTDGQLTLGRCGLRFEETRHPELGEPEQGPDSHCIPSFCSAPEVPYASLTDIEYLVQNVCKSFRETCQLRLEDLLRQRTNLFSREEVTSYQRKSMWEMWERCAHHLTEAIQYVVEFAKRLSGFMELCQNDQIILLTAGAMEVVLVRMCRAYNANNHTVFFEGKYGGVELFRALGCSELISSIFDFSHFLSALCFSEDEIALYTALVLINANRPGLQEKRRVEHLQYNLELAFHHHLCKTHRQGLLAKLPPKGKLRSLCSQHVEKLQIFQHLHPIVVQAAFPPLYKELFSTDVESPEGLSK
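Drosophila Schneider cells stably carrying a metallothionein-driven Gal4 DBD–ROR gamma fusion and a UAS-Photinus luciferase reporter were exposed to compound for 1 hr, then induced with copper sulfate (700 uM final) for 20 hr at ambient temperature before luminescence reading.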
ELG1 repair inh: inhibitors of ELG1-dependent DNA repair in HEK293T cells | HEK293T ELG1-luciferase reporter, luminescence, 16 h; DNA damage induced by 5-fluorouridine | Potency, µM (doses to about 46.1 µM), inactives show at the top dose activity change, negative = inhibition, usual class: inhibitors | 330,000 compounds, 2.3% hits; note: nearly all actives have a fitted effect of over 55% in size
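Reporter activity after DNA damage by 5-fluorouridine is monitored. Compound-treated cells incubate 16 hr at 37 °C, then ONE-Glo is added for 30 min before luminescence reading.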
An asterisk follows results filed as active; ? = inconclusive; / = no result given; [ ] = remark or other dose. Most compounds without a hit are left out; they make up all but 15% or so of the library. Calls come from the whole dose curve; as a rule, active = well fitted curve in the direction sought with a large enough effect; inconclusive = small, poorly fitted or top-dose-only effect, or another doubt; inactive = no such curve, though single readings can be large; an effect the other way counts as inactive or inconclusive. % is set by controls: 0 for no effect and ±100 for the full control effect; potency is the fitted concentration of half-maximal effect.

SMILES	DT40 TDP1 CPT	DT40 TDP1 no CPT	12-LOX inh	Gal4-VP16 FLuc	RORg inh	ELG1 repair inh
O=S(=O)(c1cccc(F)c1)N1CC[C@@H]2COCCN(Cc3ccccc3)[C@@H]2C1	/	/	27%	/	/	/
Cc1ccn2c(=O)cc(C)nc2c1	9%	0%	-6%	-1%	0%	0%
Cc1nn(CCc2nc(-c3ccccc3)cs2)c2[nH]c(=O)cc(C(F)(F)F)c12	/	/	7.1µM*	/	/	/
COc1ccc(OC)c(CN2CCN(C(=O)c3cccc(S(=O)(=O)Nc4ccc(C)cc4)c3)CC2)c1	26µM*	?	?	/	/	?
Cc1ccc(-n2nnnc2SCc2ccccn2)cc1C	-10%	?	-13%	?	?	?
Cc1cc(C)c2[nH]c(C(=O)O)cc2c1	/	/	-7%	/	/	/
CCCc1nnc(NC(=O)Cn2c(=O)oc3cc(Br)ccc32)s1	?	8%	?	4%	3%	?
CCc1ccc(N(C(=O)c2ccco2)C(C(=O)NC2CCCC2)c2ccco2)cc1 (stereo not given)	?	16µM*	-10%	/	/	/
C=C1CCC[C@]2(C)C[C@H]3OC(=O)C(CNC(C)CC)[C@H]3CC12 (stereo not given in full)	?	?	-24%	0%	-3%	-4%
CCC1CCc2sc(C(=O)NNC(=S)NCC3CCCO3)cc2C1 (stereo not given)	?	?	307%	/	/	9%
CC(C)(C)C1CCc2c(sc(NC(=O)C3CCCO3)c2C(N)=O)C1 (stereo not given)	?	18µM*	-5%	?	22%	12%
NC(=S)N/N=C\c1ccccc1OCc1ccccc1	29µM*	?	?	3.5µM*	2.2µM*	-8%
O=C(CCCC1C(=O)Nc2ccccc21)NCCc1noc(-c2ccccc2)n1 (stereo not given)	/	/	6%	/	/	/
CCOC(=O)c1ccc(NC(=O)CCn2c(=O)c3cccn3c3cccnc32)cc1	21µM*	?	-10%	/	/	/
CCCCOC(=O)c1nc2ccccc2nc1NCc1ccccc1	/	/	2%	/	/	/
COc1cc(C(=O)Nc2ccc3oc(=O)ccc3c2)cc(OC)c1OC	/	/	-4%	/	/	/
O=S(c1cc(Cl)cc(Cl)c1O)c1cc(Cl)cc(Cl)c1O	-6%	?	28µM*	-6%	22%	/
Cc1cccc(N(C)S(=O)(=O)c2ccc(-c3coc(C)n3)cc2)c1	/	/	4%	/	/	/
COc1ccccc1NC(=O)c1cnc(Nc2ccccc2OC)c2ccccc12	1.6µM*	1.2µM*	-7%	7%	24%	-30%
CCSc1ccc([C@@H]2[C@H]3C(=O)N(CC)C(=O)[C@H]3[C@]3(C(=O)OC)CCCCN23)cc1	?	23µM*	?	/	/	7%
Cc1cccc(N2CCN(C(=O)Cn3cnc4sc(C)c(S(=O)(=O)N5CCN(c6ncccn6)CC5)c4c3=O)CC2C)c1 (stereo not given)	16µM*	15µM*	?	/	/	/
O=C(c1ccc(S(=O)(=O)Cc2ccccc2Cl)c([N+](=O)[O-])c1)N1CCOCC1	21µM*	21µM*	4%	-1%	-29%	-3%
CCOc1ccc(/C=C/C(=O)c2cccs2)cc1	27µM*	?	/	-21%	22µM*	/
Cc1ccc(NC(=S)NC2CCN(Cc3ccccc3)CC2)cc1C	?	26µM*	?	?	11µM*	?
CCC(CC)c1nnc(NC(=O)C2COc3ccccc3O2)s1 (stereo not given)	-19%	-21%	3%	-26%	10µM*	?
SMILES	DT40 TDP1 CPT	DT40 TDP1 no CPT	12-LOX inh	Gal4-VP16 FLuc	RORg inh	ELG1 repair inh
CSc1ccc(/C=N/Nc2ccc(F)cc2F)cc1	/	/	1.8µM*	/	/	/
O=C(NNS(=O)(=O)c1ccc2ccccc2c1)c1cc(-c2ccccn2)nc2ccccc12	16%	0%	-4%	7.9µM*	8%	-5%
COc1ccc(OC)c(C(C)NC(=O)CCc2c(C)c3ccc(OC)cc3oc2=O)c1 (stereo not given)	/	/	3%	/	/	/
COC(=O)C1=C(N)OC2=C(C(=O)CCC2)C1c1ccccc1Cl (stereo not given)	/	/	5%	/	/	/
COc1cccc(S(=O)(=O)Nc2ccc(C(=O)Nc3ccncc3)cc2)c1	13µM*	?	-5%	1%	12%	?
O=C(Nc1c(Cl)cc([N+](=O)[O-])cc1Cl)c1cc(Cl)ccc1O	2.5µM*	2µM*	/	/	/	/
COc1ccc(NC(=O)c2cc3cc(Br)ccc3[nH]2)cc1	/	/	0%	/	/	/
N#CCSc1ccccc1C(=O)Nc1ccc2c(c1)CCC2	/	/	1.1µM*	/	/	/
